The target in assay [1] is Calcium and integrin-binding protein 1 (Homo sapiens) (UniProt Q99828). Put plainly: Primary qHTS for Identification of Calcium Integrin Binding Protein 1 (CIB1) Competitor (AID 1508620; active = well fitted curve in the direction sought with a large enough effect; an effect the other way counts as inactive or inconclusive; also: top concentration of the series differs between compounds). In short, it runs like this: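 Fluorescence polarization competition: GST-tagged CIB1 (1 uM final) preincubated with compound 15 min at room temperature, then FITC-labelled alphaIIb peptide (100 nM final) added. After 15 min at room temperature, polarization read at Ex 480/Em 540.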
Calcium and integrin-binding protein 1 (Homo sapiens), sequence (Q99828 whole entry, looked up): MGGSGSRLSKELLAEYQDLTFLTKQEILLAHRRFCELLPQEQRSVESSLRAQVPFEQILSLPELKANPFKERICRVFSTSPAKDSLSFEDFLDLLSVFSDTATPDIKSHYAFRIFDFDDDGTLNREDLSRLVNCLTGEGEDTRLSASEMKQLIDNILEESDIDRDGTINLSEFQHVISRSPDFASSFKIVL

The target in assay [2] is Cytochrome P450 2D6 (Homo sapiens) (UniProt P10635). The assay is described as follows: Cytochrome P450 family 2 subfamily D member 6 (CYP2D6) small molecule antagonists: luciferase biochemical (cell-free) qHTS assay (AID 1645840). Also: nearly all actives have a fitted effect of over 55% in size. Also: potency is read from the fitted curve at half-maximal effect. The essentials:
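P450-Glo CYP2D6 system: proluciferin substrate converted by enzyme to luciferin, read by luminescence proportional to activity. Enzyme-substrate mix with compound 10 min at room temperature, then NADPH regeneration 1 h before detection reagent.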

Assay [3] has as its target Cytochrome P450 3A4 (Homo sapiens) (UniProt P08684). Put plainly: Cytochrome P450 family 3 subfamily A member 4 (CYP3A4) small molecule antagonists: luciferase qHTS assay (AID 1645841). Also: nearly all actives have a fitted effect of over 45% in size. Also: potency is read from the fitted curve at half-maximal effect. The essentials:
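P450-Glo CYP3A4 enzyme with proluciferin substrate preincubated 10 min with compound at room temperature, then NADPH regeneration 1 h. Luciferin detection reagent added for 20 min; luminescence recorded. Ketoconazole positive control.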
(In qHTS, concentration-response curves come from the screen itself.)

Molecules are shown by their SMILES. Inconclusive results are not listed. Active and inactive are the calls of the source. Unless noted, calls follow the shape of the dose curve; as a rule, active = well fitted curve in the direction sought with a large enough effect in the repeat runs; inconclusive = weak or mixed curves; inactive = no such curve, though single readings can be large; an effect the other way counts as inactive or inconclusive.

Cytochrome P450 2D6 (Homo sapiens), sequence (P10635 whole entry, looked up): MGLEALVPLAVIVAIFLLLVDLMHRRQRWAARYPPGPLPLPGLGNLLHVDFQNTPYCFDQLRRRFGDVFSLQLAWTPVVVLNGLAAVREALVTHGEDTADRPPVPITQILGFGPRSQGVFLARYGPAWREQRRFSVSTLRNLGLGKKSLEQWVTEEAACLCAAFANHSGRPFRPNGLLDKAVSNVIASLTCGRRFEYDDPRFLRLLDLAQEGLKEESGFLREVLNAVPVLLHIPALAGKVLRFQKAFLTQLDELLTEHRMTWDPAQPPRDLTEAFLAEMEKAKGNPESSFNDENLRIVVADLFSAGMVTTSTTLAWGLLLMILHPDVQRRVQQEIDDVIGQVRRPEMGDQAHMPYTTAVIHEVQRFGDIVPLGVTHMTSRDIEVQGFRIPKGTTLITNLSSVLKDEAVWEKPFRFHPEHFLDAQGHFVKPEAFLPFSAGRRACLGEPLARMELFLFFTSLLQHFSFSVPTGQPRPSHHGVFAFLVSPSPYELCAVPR
Cytochrome P450 3A4 (Homo sapiens), sequence (P08684 whole entry, looked up): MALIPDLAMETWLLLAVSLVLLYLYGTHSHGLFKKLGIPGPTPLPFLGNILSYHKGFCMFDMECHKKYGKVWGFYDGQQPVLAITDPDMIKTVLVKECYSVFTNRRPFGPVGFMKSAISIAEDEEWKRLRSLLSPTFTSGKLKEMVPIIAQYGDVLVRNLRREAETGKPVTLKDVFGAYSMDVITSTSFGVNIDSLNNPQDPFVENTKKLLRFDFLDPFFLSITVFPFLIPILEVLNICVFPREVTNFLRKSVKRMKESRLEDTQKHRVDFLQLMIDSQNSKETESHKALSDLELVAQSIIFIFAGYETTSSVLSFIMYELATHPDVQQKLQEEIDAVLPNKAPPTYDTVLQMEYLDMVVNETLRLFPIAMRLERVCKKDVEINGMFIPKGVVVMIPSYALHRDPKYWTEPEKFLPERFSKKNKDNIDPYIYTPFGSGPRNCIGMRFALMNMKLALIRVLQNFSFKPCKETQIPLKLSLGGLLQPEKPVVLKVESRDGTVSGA

For the compound `CCN(CC)CCCS(=O)(=O)N[C@H](CCc1ccccc1)c1nc(Cc2ccc(Br)cc2)no1`, in assay [1], the Potency entry is “inactive”. Further, in assay [2], the Potency was 6.01 µM (active).

In the case of `C[C@H](Oc1cc(-n2cnc3ccc(CN4CCN(C)CC4)cc32)sc1C(N)=O)c1ccccc1C(F)(F)F`, in assay [1], the Potency result is “inactive”. Besides, the Potency in assay [2] was 21.3 µM (active).

On to `CCOC(=O)c1cnn(-c2ccccc2)c1NC(=O)c1cc2nc(-c3ccco3)cc(C(F)(F)Cl)n2n1`, for which the Potency result in assay [1] and in assay [2] was “inactive” throughout.

With `CC[N+]1(C/C2=C/CCCCCC2)CCC(NC(=O)C2c3cc(Cl)ccc3Oc3ccc(Cl)cc32)CC1` (stereo not drawn), the Potency entry in assay [1] was “inactive”. Further, the Potency in assay [2] is 0.425 µM (active).

As to `Cc1cc(F)ccc1[C@H]1C[C@@H](N2CCN3C(=O)CC[C@H]3C2)CCN1C(=O)N(C)[C@H](C)c1cc(C(F)(F)F)cc(C(F)(F)F)c1`, in assay [1], the Potency result was “inactive”. Besides, the Potency in assay [2] was 13.5 µM (active).

On to `O=C(Nc1ccccc1)N1CCC(Cc2cnc3ccccc3c2)CC1`, for which the Potency entry in assay [1] is “inactive”. The Potency in assay [2] is 26.8 µM (active).

Regarding `O=C(Nc1nc2ccc([N+](=O)[O-])cc2s1)C1CCCCC1`, the Potency entry in assay [1] was “inactive”. The Potency in assay [2] was 1.9 µM (active).

For the compound `Cc1c(NC(=O)c2cc3c(s2)CCCC3)cccc1-c1cn(C)c(=O)c(Nc2ccc(C3C(=O)N(C)CCN3C)cc2)n1` (stereo not drawn), the Potency result in assay [1] and in assay [2] was “inactive” throughout.

Take `Cn1c(SCC(=O)N2CCC[C@H]2C(=O)Nc2ccccc2-c2ccccc2)nc2ccccc21`: the Potency result in assay [1] is “inactive”. Besides, the Potency in assay [2] is 16.9 µM (active).

With `NC(=O)N1CCC(CC(=O)N2CCC(C3c4ncc(Br)cc4CCc4cc(Cl)cc(Br)c43)CC2)CC1` (stereo not drawn), the Potency result in assay [1] is “inactive”. For the same compound, the Potency in assay [2] was 16.9 µM (active).

For the compound `O=C(NC1CCN(CCCCC2(C(=O)NCC(F)(F)F)c3ccccc3-c3ccccc32)CC1)c1ccccc1-c1ccc(C(F)(F)F)cc1`, the Potency result in assay [1] is “inactive”. Further, in assay [2], the Potency was 1.07 µM (active).

On to `O=C(NCCN1CCOCC1)c1cc2c(Oc3ccc(NC(=O)C4(C(=O)Nc5ccc(F)cc5)CC4)cc3)ccnc2[nH]1`, for which the Potency entry in assay [1] is “inactive”. Moreover, the Potency in assay [2] is 19 µM (active).

Take `COC1CCN(c2cccc(-c3cc(NC(C)=O)nc(-n4nc(C)cc4C)n3)n2)CC1`: the Potency entry in assay [1] is “inactive”. For the same compound, in assay [2], the Potency was 6.01 µM (active).

As for `O=C1c2ccc(Nc3ccc(F)cc3F)cc2CCc2ccc(OCC(O)CO)cc21` (stereo not drawn), in assay [1], the Potency entry is “inactive”. Besides, in assay [2], the Potency is 26.8 µM (active).

On to `COc1cc(N(C)CCN(C)C)c(N)cc1Nc1nccc(-c2cn(C)c3ccccc23)n1`, for which the Potency entry in assay [1] is “inactive”. Further, the Potency in assay [2] was 19 µM (active).

For `CC(NC(=O)Cc1cc(F)cc(F)c1)C(=O)NC1C(=O)N(C)c2ccccc2-c2ccccc21` (stereo not drawn), the Potency entry in assay [1] and in assay [2] was “inactive” each time.

In the case of `CC(C)(O)c1ccn2c(-c3ccc(F)c(-c4ccc(F)cc4C#N)c3)cnc2c1F`, the Potency entry in assay [1] was “inactive”. In assay [2], the Potency was 19 µM (active).

As to `Cc1cn2cc(C(=O)N(C)CCO)cc(NC3CCOc4cccc(C)c43)c2n1` (stereo not drawn), the Potency result in assay [1] and in assay [2] was “inactive” throughout.

As for `Cn1cc(-c2ccc(S(=O)(=O)n3ccc(/C=C/C(=O)Nc4ccccc4N)c3)cc2)cn1`, the Potency entry in assay [1] is “inactive”. In addition, the Potency in assay [2] is 2.68 µM (active).

`Cc1nc2ccc(-n3ncc(C(=O)c4cc5ccccc5[nH]4)c3N)cc2[nH]1`: the Potency entry in assay [1] is “inactive”. In addition, the Potency in assay [2] is 23.9 µM (active).

For the compound `CC(C)(C)Oc1ccc(OCC2Cc3ccccc3CN2C(=O)c2cccc3ccccc23)cc1` (stereo not drawn), the Potency result in assay [1] and in assay [2] was “inactive” each time.

With `Cc1nc(C#Cc2ccnc(Cl)c2)c(C)n1-c1ccc(F)cc1`, the Potency entry in assay [1] was “inactive”. Also, the Potency in assay [2] is 19 µM (active).

For the compound `O=C(NS(=O)(=O)c1ccc(Br)s1)c1ccc(Cl)cc1Cl`, the Potency entry in assay [1] and in assay [2] was “inactive” each time.

Take `O=C(Nc1ccc(CN2CCOCC2)cc1)c1ccc(-c2cccc(Cl)c2)o1`: the Potency result in assay [1] is “inactive”. Moreover, the Potency in assay [2] was 15.1 µM (active).

In the case of `Cc1cccc(C#Cc2cc(F)cc(C#N)c2)n1`, the Potency entry in assay [1] and in assay [2] was “inactive” each time.

With `COc1ccc2c(c1O[C@H]1CCNC1)CCC2`, in assay [1], the Potency entry was “inactive”. For the same compound, the Potency in assay [2] was 16.9 µM (active).

`CCO[C@H]1CN(C2CCC(O)(c3ccc4c(c3)OCO4)CC2)C[C@@H]1NC(=O)CNC(=O)c1cccc(C(F)(F)F)c1` (stereo partly drawn): the Potency result in assay [1] was “inactive”. Moreover, the Potency in assay [2] was 3.38 µM (active).

As for `COc1cccc(OCCCN)c1-c1cc(Nc2cnc(C#N)cn2)n[nH]1`, the Potency result in assay [1] is “inactive”. In addition, in assay [2], the Potency was 6.74 µM (active).

For `C=CC(=O)N1CCN(C(=O)CNc2cc(-c3ccccc3Cl)c(Cl)cc2OC)CC1`, in assay [1], the Potency result is “inactive”. Besides, the Potency in assay [2] is 12 µM (active).

With `CCOc1cn(-c2ccc(F)cc2C)nc1C(=O)Nc1ccc(Oc2ccnc3cc(OC)c(OC)cc23)c(F)c1`, the Potency entry in assay [1], in assay [2] and in assay [3] was “inactive” each time.

Turning to `COC(=O)c1ccc2c(c1)nc(NC(=O)c1ccccc1)n2CCCc1ccccc1`, the Potency result in assay [1], in assay [2] and in assay [3] was “inactive” in each case.

Consider `Cc1ccc(C(=O)Nc2ccc(CN3CCN(C)CC3)c(C(F)(F)F)c2)cc1C#Cc1cnc2[nH]ncc2c1`, for which the Potency result in assay [1] is “inactive”. For the same compound, the Potency in assay [2] is 16.9 µM (active); in assay [3], 6.01 µM (active).

Turning to `Cc1cc2occ(CN(C)CCN(C)Cc3cn(-c4cccc(C(F)(F)F)c4)c4ccccc34)c(=O)c2cc1C`, the Potency in assay [2] was 4.77 µM (active).

Take `O=C(NCCCn1ccnc1)c1cc(-c2ccco2)on1`: the Potency entry in assay [1] is “inactive”. The Potency in assay [2] was 8.49 µM (active).

Take `CC1(C)Oc2ncnc(N)c2N=C1c1ccc(C23CCC(CC(=O)O)(CC2)CC3)cc1`: the Potency result in assay [1], in assay [2] and in assay [3] was “inactive” in each case.

Source of the values: PubChem BioAssay (NCATS).
